Measurements reported in PubChem BioAssay (NCATS).
Results filed as inconclusive are left out. Active and inactive are the calls of the source. The call rests on the fitted dose curve; in most records, active means well fitted cell-killing curve with a large enough effect; inconclusive means small, poorly fitted or top-dose-only effect; inactive means no such curve, though single readings can be large or run the other way.
Potency means the concentration at half of the fitted maximal effect.

Test: Quantitative High-Throughput drug screen in 47 multiple myeloma cell lines against the NCATS MIPE library collection: JIM3_ECACC cell viability assay (AID 1918963; further: nearly all actives have a fitted effect of over 35% in size)
Conditions: JIM3 myeloma viability, CellTiter-Glo ATP, 48 h; series mostly up to 45.8 µM; viability, percent of control: at the top concentration
Excerpt: PI: Beverly A. Mock Ph.D.
Laboratory of Cancer Biology and Genetics,
Center for Cancer Research, National Cancer Institute,
National Institute of Health, Bethesda, Maryland
Drug resistance and disease progression are common in multiple myeloma (MM) patients, underscoring the need for new therapeutic combinations. […] We hypothesized that effective combinations would reduce MYC expression and enhance p16 activity. […] These preclinical data identify potentially useful drug combinations for evaluation in drug-resistant MM and reveal potential mechanisms of combined drug sensitivity.
Described herein is the primary MIPE qHTS used to cherrypick compounds. Validated compounds were then further tested for potential synergistic activiy.
[1] Peat TJ, Gaikwad SM, Dubois W, Gyabaah-Kessie N, Zhang S, Gorjifard S, Phyo Z, Andres M, Hughitt VK, Simpson RM, Miller MA, Girvin AT, Taylor A, Williams D, D'Antonio N, Zhang Y, Rajagopalan A, Flietner E, Wilson K, Zhang X, Shinn P, Klumpp-Thomas C, McKnight C, Itkin Z, Chen L, Kazandijian D, Zhang J, Michalowski AM, Simmons JK, Keats J, Thomas CJ, Mock BA. Drug combinations identified by high-throughput screening promote cell cycle transition and upregulate Smad pathways in myeloma. Cancer Lett. 2023 Aug 1;568:216284. doi: 10.1016/j.canlet.2023.216284. Epub 2023 Jun 24. PMID: 37356470; PMCID: PMC10408729.
SEQUENCE No. (e.g., 1, 2, 3, etc.); […] (e.g., Cells, Incubation, Reagent, etc.); VALUE and DESCRIPTION.
1; Cells; 5 uL; white, solid bottom 1536-well Greiner assay plate.
2; Compounds; 23 nL; Kalypsis pin tool (Wako USA) equipped with a 1536-well pin head to transfer to the assay plates.
3; Incubation; 48 hours; 37C incubation.
4; Reagent;5uL; CellTiter Glo (Promega).
5; Detector; 425V; Luminescence; Viewlux PerkinElmer.
NOTES (numbers refer to Sequence numbers above)
1. The cell-based screening methods employed in this study were like those previously published. Briefly, the corresponding myeloma cell lines were screened in 1,536-well plates with 500 cells, 5-uL per well for inhibition of cell viability (assessed by measuring ATP levels with CellTiterGlo).
2. NCATS MIPE 4.0 library of approved and investigational drugs were added using the Kalypsis pin tool. Wells treated with DMSO only for 100% viability and media only wells for 0% viability were used as controls.
3. The assay plates were covered and incubated for 48 hours in a 37C, 5% CO2 incubator with controlled humidity.
4. After 48 hours, CellTilter-GloTM luminescent substrate mix (Promega) reagent was added to the assay plate and plates we incubated for 5 min at room temperature.
5. Signal was measured as median relative luminescence units on a ViewLux (PerkinElmer) multiplate reader.
[1] Heske CM, Davis MI, Baumgart JT, Wilson K, Gormally MV, Chen L, Zhang X, Ceribelli M, Duveau DY, Guha R, Ferrer M, Arnaldez FI, Ji J, Tran HL, Zhang Y, Mendoza A, Helman LJ, Thomas CJ. Matrix Screen Identifies Synergistic Combination of PARP Inhibitors and Nicotinamide Phosphoribosyltransferase (NAMPT) Inhibitors in Ewing Sarcoma. Clin Cancer Res. 2017 Dec 1;23(23):7301-7311. doi: 10.1158/1078-0432.CCR-17-1121. Epub 2017 Sep 12. PMID: 28899971; PMCID: PMC6636827.
In the case of `CC1CNc2c(cccc2S(=O)(=O)N[C@@H](CCCN=C(N)N)C(=O)N2CC[C@@H](C)C[C@@H]2C(=O)O)C1` (stereo not given in full), the “viability, percent of control” value is reported as 124% (inactive). For `C=C1c2cccc(O)c2C(O)=C2C(=O)[C@@]3(O)C(O)=C(C(N)=O)C(=O)[C@@H](N(C)C)[C@@H]3[C@@H](O)[C@H]12`, the Potency was 16.6 µM (active). For `CC(C)N(CCCNC(=O)Nc1ccc(C(C)(C)C)cc1)C[C@H]1O[C@@H](n2cc(Br)c3c(N)ncnc32)[C@H](O)[C@H]1O`, the Potency was 29.6 µM (active). In the case of `CN1CC(=O)N2C(Cc3c([nH]c4ccccc34)[C@H]2c2ccc3c(c2)OCO3)C1=O` (stereo not given in full), the “viability, percent of control” value is reported as 78.8% (inactive). With `COc1cc2ncn(-c3cc(OCc4ccccc4S(C)(=O)=O)c(C#N)s3)c2cc1OC` the “viability, percent of control” value was 90.3% (inactive). In the case of `Cc1cn([C@@H]2C[C@@H](O)[C@H](CO)O2)c(=O)[nH]c1=O`, the “viability, percent of control” value is reported as 107% (inactive). For `COC(=O)Nc1ccc(-c2nc(N3CCOCC3)c3cnn(C4CCN(C(=O)OC)CC4)c3n2)cc1`, the Potency was 0.264 µM (active). With `Cc1cc2nc3c(=O)[nH]c(=O)nc-3n(CC(O)C(O)C(O)CO)c2cc1C` (stereo not given) the “viability, percent of control” value was 98% (inactive). In the case of `Cc1ccc(NC(=O)Nc2cc(C(F)(F)F)ccc2F)cc1Nc1ccc2c(c1)NC(=O)C2=Cc1ccc[nH]1`, the Potency is reported as 4.18 µM (active). For `O=C(Nc1cccc(C(F)(F)F)c1)Nc1cc(S(=O)(=O)NC2CC2)ccc1-c1ccsc1`, the Potency was 23.5 µM (active). For `O=C(O)CCC=CCC[C@@H]1[C@H](N2CCCCC2)[C@@H](O)C[C@@H]1OCc1ccc(-c2ccccc2)cc1`, the “viability, percent of control” value was 118% (inactive). In the case of `Cc1cnc(Nc2cccc(CN3CCOCC3)c2)nc1Nc1cccc(S(=O)(=O)NC(C)(C)C)c1`, the Potency is reported as 2.96 µM (active). With `NC(=O)c1nnn(Cc2cc(Cl)c(C(=O)c3ccc(Cl)cc3)c(Cl)c2)c1N` the Potency was 26.4 µM (active). With `Cn1cc(-c2ccc3nnc(Sc4ccc5ncccc5c4)n3n2)cn1` the “viability, percent of control” value was 123% (inactive). For `Cc1ccc(S(=O)(=O)OCC(=O)Nc2ccc(C(=O)O)c(O)c2)cc1`, the Potency was 23.5 µM (active). With `NC(=O)c1ccc(N(C(N)=O)c2c(F)cccc2F)nc1-c1ccc(F)cc1F` the Potency was 11.8 µM (active). For `Cc1ccc(C(=O)N(CCCN)[C@@H](c2nc3cc(Cl)ccc3c(=O)n2Cc2ccccc2)C(C)C)cc1`, the “viability, percent of control” value was 3.81% (inactive). In the case of `CCCCC(C)(C)[C@H](O)C=C[C@H]1[C@H](O)CC(=O)[C@H]1CC=CCCCC(=O)O`, the Potency is reported as 20.9 µM (active). For `CN1CCN(c2ncc(-c3cc(Cl)cc(Cl)c3Cl)c(N)n2)CC1`, the “viability, percent of control” value was 128% (inactive). For `CC(C)[C@H](O)C(=O)N[C@@H](C)C(=O)N[C@@H]1C(=O)N(C)CCc2ccccc21`, the “viability, percent of control” value was 99.8% (inactive). In the case of `O=C(C=Cc1ccc(O)cc1)c1ccc(O)cc1O`, the Potency is reported as 20.9 µM (active). For `CC(=O)NCCC(=O)N[C@@H](CCC(N)=O)C(=O)N[C@@H](CO)C(=O)N[C@@H](CCC(N)=O)C(=O)N[C@@H](CCC(N)=O)C(=O)N[C@H](C(=O)N[C@@H](Cc1ccccc1)C(=O)N[C@]1(C)CCCCCCC=CCCC[C@@](C)(C(=O)N[C@@H](CCC(N)=O)C(=O)N[C@@H](CC(N)=O)C(N)=O)NC(=O)[C@H](CC(C)C)NC(=O)[C@H](CC(C)C)NC(=O)[C@@H](CCCNC(=N)N)NC(=O)[C@H](Cc2c[nH]c3ccccc23)NC(=O)[C@H](CC(C)C)NC(=O)[C@H](CC(N)=O)NC1=O)[C@H](C)O`, the Potency was 20.9 µM (active). For `CNC1[C@H](O)C(O[C@@H]2C(O)C(O[C@H]3O[C@H]([C@@H](C)NC)CC[C@H]3N)[C@@H](N)C[C@H]2N)OC[C@]1(C)O` (stereo not given in full), the “viability, percent of control” value was 95.9% (inactive). In the case of `CCC(c1ccc(O)cc1)C(CC)c1ccc(O)cc1` (stereo not given), the “viability, percent of control” value is reported as 129% (inactive). In the case of `OC[C@H]1O[C@@H](Oc2ccc(O)cc2)[C@H](O)[C@@H](O)[C@H]1O`, the Potency is reported as 10.5 µM (active). With `Cc1cccc(Nc2nc(N[C@@H]3CCCC[C@H]3N)ncc2C(N)=O)c1` the Potency was 16.6 µM (active). With `COC(=O)[C@H](c1ccccc1Cl)N1CCc2sccc2C1` the “viability, percent of control” value was 97.5% (inactive). For `COc1ccc2cc1Oc1ccc(cc1)C[C@H]1c3cc(c(OC)cc3CCN1C)Oc1c(OC)c(OC)cc3c1[C@H](C2)N(C)CC3`, the Potency was 18.7 µM (active). With `CON(C)C(=O)N1N=C(c2cc(F)ccc2F)S[C@]1(CCCN)c1ccccc1` the “viability, percent of control” value was 16.9% (inactive). For `CCC[C@@H](NC(=O)[C@@H]1[C@H]2CCC[C@@H]2CN1C(=O)[C@@H](NC(=O)[C@@H](NC(=O)c1cnccn1)C1CCCCC1)C(C)(C)C)C(=O)C(=O)NC1CC1`, the Potency was 20.9 µM (active). With `COc1nc(C)cnc1NS(=O)(=O)c1cccnc1-c1ccc(-c2nnco2)cc1` the “viability, percent of control” value was 128% (inactive). For `COc1c(C)c2c(c(O)c1CC=C(C)CCC(=O)O)C(=O)OC2`, the Potency was 4.69 µM (active). For `OC[C@H]1O[C@@H](O[C@H]2[C@@H](O)[C@@](O)(CO)O[C@@H]2CO)[C@H](O)[C@@H](O)[C@@H]1O`, the “viability, percent of control” value was 102% (inactive). For `CN(C)CCN(Cc1ccc(Cl)cc1)c1ccccn1`, the “viability, percent of control” value was 85.1% (inactive). In the case of `C[C@@H]1[C@H](C)CC[C@]2(C(=O)O)CC[C@]3(C)C(=CC[C@@H]4[C@@]5(C)CC[C@H](O)C(C)(C)[C@H]5CC[C@]43C)[C@@H]12`, the “viability, percent of control” value is reported as 80.5% [at 92.2 µM] (inactive). For `NC[C@H]1O[C@H](O[C@@H]2[C@@H](O)[C@@H](O[C@H]3O[C@H](CO)[C@@H](O)[C@H](N)[C@@H]3O)[C@H](N)C[C@@H]2N)[C@H](O)[C@@H](O)[C@H]1O`, the “viability, percent of control” value was 120% (inactive). With `CCn1c(-c2nonc2N)nc2cncc(CNC3CCNCC3)c21` the Potency was 2.96 µM (active). For `O=c1[nH]c(=O)n([C@H]2C[C@@H](O)[C@@H](CO)O2)cc1C(F)(F)F`, the “viability, percent of control” value was 100% (inactive). With `OC(c1cc(C(F)(F)F)nc2c(C(F)(F)F)cccc12)C1CCCCN1` (stereo not given) the Potency was 18.7 µM (active). In the case of `CN(C)c1nc(Cc2ccc(NC(=O)c3ccc(C(F)(F)F)cc3)cc2)nc(N(C)C)c1CC(=O)O`, the “viability, percent of control” value is reported as 119% (inactive).
